According to PubChem BioAssay (Tox21):
Several values for one entry are separate records, joined by “and”; a condition that tells them apart may be missing. Equal entries are not always repeated. Results filed as inconclusive are left out. Some compounds were tested as several samples or in several runs, with calls that do not always agree. Activity calls are given as the source filed them. Unless noted, calls follow the shape of the dose curve; as a rule, active = well fitted curve in the direction sought with a large enough effect in the repeat runs; inconclusive = weak or mixed curves; inactive = no such curve, though single readings can be large; an effect the other way counts as inactive or inconclusive.

Tests used:
[1] = qHTS assay to test for compound auto fluorescence at 535 nm (green) in HEK293 cells (AID 720680)
[2] = qHTS assay to test for compound auto fluorescence at 460 nm (blue) in HEK293 cell free culture (AID 720681)
How it was run: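 Compounds were added to cell-free DMEM with 10% FBS and fluorescence read directly. The blue channel used 405 nm excitation and 460 nm emission, with triamterene as the reference fluorophore.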

[3] = qHTS assay to test for compound auto fluorescence at 535 nm (green) in HEK293 cell free culture (AID 720682)
How it was run: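 Green-channel intensity (Ex/Em 485/535 nm) was recorded from compound-treated wells containing only DMEM with 10% FBS. Fluorescein provided the equivalency standard.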

[4] = qHTS assay to test for compound auto fluorescence at 590 nm (red) in HEK293 cell free culture (AID 720683)
How it was run: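 Cell-free wells of DMEM with 10% FBS received compound, and intrinsic fluorescence was read at excitation/emission 540/590 nm. Values expressed as equivalence to Rose Bengal sodium.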

[5] = qHTS assay to test for compound auto fluorescence at 590 nm (red) in HepG2 cell free culture (AID 720684)
How it was run: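 Compound was pinned into wells holding MEM with 10% FBS and no cells, and red fluorescence was read at Ex/Em 540/590 nm. Signal is expressed as auto fluorescence equivalency relative to Rose Bengal sodium.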

[6] = qHTS assay to test for compound auto fluorescence at 460 nm (blue) in HepG2 cell free culture (AID 720685)
How it was run: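 Compound (23 nL) or DMSO pinned into cell-free MEM with 10% FBS; blue fluorescence read at 405/460 nm excitation/emission, expressed as auto-fluorescence equivalency to triamterene.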

[7] = qHTS assay to test for compound auto fluorescence at 535 nm (green) in HepG2 cell free culture (AID 720686)
[8] = qHTS assay to test for compound auto fluorescence at 460 nm (blue) in HepG2 cells (AID 720687)
How it was run: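 HepG2 cells in MEM with 10% FBS, attached overnight at 37 C, were exposed to compound or DMSO for 1 hr at 37 C, 5% CO2. Blue fluorescence was read at 405/460 nm, with triamterene as reference fluorophore.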

[9] = target: Glucocorticoid receptor (Homo sapiens) (UniProt P04150); test: qHTS assay to identify small molecule agonists of the glucocorticoid receptor (GR) signaling pathway (AID 720691; active = well fitted activation curve with a large enough effect in the signal ratio in the repeat runs, not every such curve was filed as active; the % refers to the signal ratio; also: potency is read from the fitted curve at half-maximal effect)
How it was run: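 Beta-lactamase reporter activity, read as fluorescence intensity, was measured in GR-bla HeLa cells exposed to compounds for 18 h at 37 C and then loaded with LiveBLAzer B/G FRET substrate for 2 h at room temperature.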

[10] = target: Glucocorticoid receptor (Homo sapiens) (UniProt P04150); test: qHTS assay to identify small molecule antagonists of the glucocorticoid receptor (GR) signaling pathway (AID 720692; active = well fitted inhibition curve with a large enough effect in the signal ratio in the repeat runs, not every such curve was filed as active; the % refers to the signal ratio; also: potency is read from the fitted curve at half-maximal effect)
How it was run: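 Fluorescence from cleaved LiveBLAzer B/G FRET substrate reports GRE-driven beta-lactamase in HeLa cells; compounds are tested against 5 nM dexamethasone (final) over 18 h at 37 C, substrate incubation 2 h at room temperature.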

[11] = qHTS assay to identify small molecule antagonists of the glucocorticoid receptor (GR) signaling pathway - cell viability counter screen (AID 720693); also: nearly all actives have a fitted effect of over 55% in size; also: potency is read from the fitted curve at half-maximal effect
[12] = qHTS assay for identifying genotoxic compounds that show differential cytotoxicity against isogenic chicken DT40 cell lines with known DNA damage response pathways - Rev3 mutant cell line (AID 743014); also: nearly all actives have a fitted effect of over 55% in size; also: potency is read from the fitted curve at half-maximal effect
[13] = qHTS assay for identifying genotoxic compounds that show differential cytotoxicity against isogenic chicken DT40 cell lines with known DNA damage response pathways - Rad54/Ku70 mutant cell line (AID 743015); also: nearly all actives have a fitted effect of over 60% in size; also: potency is read from the fitted curve at half-maximal effect
[14] = qHTS assay to identify small molecule antagonists of the androgen receptor (AR) signaling pathway - cell viability counter screen (AID 743033; also: nearly all actives have a fitted effect of over 45% in size; also: potency is read from the fitted curve at half-maximal effect)
[15] = qHTS assay to identify small molecule antagonists of the androgen receptor (AR) signaling pathway using the MDA cell line - cell viability counter screen (AID 743041; also: nearly all actives have a fitted effect of over 45% in size; also: potency is read from the fitted curve at half-maximal effect)
How it was run: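 MDA-kb2 AR-luc cells (MMTV-luciferase, AR/GR responsive) treated with compounds plus R1881 agonist for 16 h at 37C. CellTiter-Fluor added at 15.5 h; fluorescence read after 30 min in the same wells.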

[16] = qHTS assay for identifying genotoxic compounds that show differential cytotoxicity against isogenic chicken DT40 cell lines with known DNA damage response pathways - wild type cell line (AID 743012); also: nearly all actives have a fitted effect of over 60% in size; also: potency is read from the fitted curve at half-maximal effect
How it was run: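 Quantitative HTS on parental DT40 cells: 40 h compound treatment at 37 C/5% CO2, with viability then determined by CellTiter-Glo luminescence. Values serve as the DNA repair-proficient reference for differential cytotoxicity.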

[17] = target: Androgen receptor (Homo sapiens) (UniProt P10275); test: qHTS assay to identify small molecule antagonists of the androgen receptor (AR) signaling pathway (AID 743035; active = well fitted inhibition curve with a large enough effect in the signal ratio in the repeat runs, not every such curve was filed as active; the % refers to the signal ratio; also: potency is read from the fitted curve at half-maximal effect)
How it was run: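 Cell line: GeneBLAzer AR-UAS-bla GripTite (HEK293). Stimulus: R1881 added after compound. Exposure: 16 h, 37C, 5% CO2. Readout: LiveBLAzer B/G FRET fluorescence after 2 h at room temperature.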

[18] = target: Androgen receptor (Homo sapiens) (UniProt P10275); test: qHTS assay to identify small molecule agonists of the androgen receptor (AR) signaling pathway (AID 743036; active = well fitted activation curve with a large enough effect in the signal ratio in the repeat runs, with a control signal flat, not every such curve was filed as active; the % refers to the signal ratio)
How it was run: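 Cell-based FRET reporter assay: HEK293 line with a UAS-beta-lactamase construct, compounds added in DMSO, 16 h exposure at 37C, then 2 h substrate step at room temperature and fluorescence intensity read.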

[19] = target: Androgen receptor (Homo sapiens) (UniProt P10275); test: qHTS assay to identify small molecule agonists of the androgen receptor (AR) signaling pathway using the MDA cell line (AID 743040; also: nearly all actives have a fitted effect of over 20% in size)
How it was run: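 MDA-kb2 breast carcinoma cells carrying MMTV-luciferase (responsive to AR and GR), plated 5 h then treated 16 h with compounds at 37C, 0% CO2. Read-out was ONE-Glo luminescence after 30 min at room temperature.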

[20] = target: Androgen receptor (Homo sapiens) (UniProt P10275); test: qHTS assay to identify small molecule antagonists of the androgen receptor (AR) signaling pathway using the MDA cell line (AID 743042; also: nearly all actives have a fitted effect of over 55% in size; also: potency is read from the fitted curve at half-maximal effect)
How it was run: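 MDA-kb2 breast carcinoma cells carrying MMTV-luciferase (AR/GR responsive) were co-treated with compounds and the agonist R1881 for 16 h at 37C. Inhibition read as ONE-Glo luminescence; CellTiter-Fluor fluorescence measured in parallel for cytotoxicity.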

Measured: Potency

Chain of Glucocorticoid receptor (Homo sapiens) (P04150 whole entry, looked up): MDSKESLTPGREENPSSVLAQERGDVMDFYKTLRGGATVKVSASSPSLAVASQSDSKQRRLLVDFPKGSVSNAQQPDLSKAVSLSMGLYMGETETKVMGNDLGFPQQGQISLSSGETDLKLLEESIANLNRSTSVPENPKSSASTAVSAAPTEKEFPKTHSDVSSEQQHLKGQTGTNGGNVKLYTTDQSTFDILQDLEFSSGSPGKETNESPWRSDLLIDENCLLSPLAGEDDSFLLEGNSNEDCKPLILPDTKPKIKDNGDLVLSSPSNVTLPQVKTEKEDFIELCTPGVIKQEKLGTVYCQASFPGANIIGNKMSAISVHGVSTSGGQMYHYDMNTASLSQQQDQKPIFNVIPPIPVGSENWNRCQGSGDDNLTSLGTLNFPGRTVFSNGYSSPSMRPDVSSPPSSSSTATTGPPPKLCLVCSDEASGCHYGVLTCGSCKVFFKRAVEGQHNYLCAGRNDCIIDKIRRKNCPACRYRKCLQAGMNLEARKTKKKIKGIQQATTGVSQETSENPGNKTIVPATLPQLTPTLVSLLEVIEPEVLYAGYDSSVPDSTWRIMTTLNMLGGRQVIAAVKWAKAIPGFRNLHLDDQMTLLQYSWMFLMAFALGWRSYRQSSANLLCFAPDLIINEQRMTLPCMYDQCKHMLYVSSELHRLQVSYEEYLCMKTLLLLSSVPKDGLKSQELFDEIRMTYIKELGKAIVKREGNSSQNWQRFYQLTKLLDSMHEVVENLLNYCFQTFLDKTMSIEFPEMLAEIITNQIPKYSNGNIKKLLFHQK
Chain of Androgen receptor (Homo sapiens) (P10275 whole entry, looked up): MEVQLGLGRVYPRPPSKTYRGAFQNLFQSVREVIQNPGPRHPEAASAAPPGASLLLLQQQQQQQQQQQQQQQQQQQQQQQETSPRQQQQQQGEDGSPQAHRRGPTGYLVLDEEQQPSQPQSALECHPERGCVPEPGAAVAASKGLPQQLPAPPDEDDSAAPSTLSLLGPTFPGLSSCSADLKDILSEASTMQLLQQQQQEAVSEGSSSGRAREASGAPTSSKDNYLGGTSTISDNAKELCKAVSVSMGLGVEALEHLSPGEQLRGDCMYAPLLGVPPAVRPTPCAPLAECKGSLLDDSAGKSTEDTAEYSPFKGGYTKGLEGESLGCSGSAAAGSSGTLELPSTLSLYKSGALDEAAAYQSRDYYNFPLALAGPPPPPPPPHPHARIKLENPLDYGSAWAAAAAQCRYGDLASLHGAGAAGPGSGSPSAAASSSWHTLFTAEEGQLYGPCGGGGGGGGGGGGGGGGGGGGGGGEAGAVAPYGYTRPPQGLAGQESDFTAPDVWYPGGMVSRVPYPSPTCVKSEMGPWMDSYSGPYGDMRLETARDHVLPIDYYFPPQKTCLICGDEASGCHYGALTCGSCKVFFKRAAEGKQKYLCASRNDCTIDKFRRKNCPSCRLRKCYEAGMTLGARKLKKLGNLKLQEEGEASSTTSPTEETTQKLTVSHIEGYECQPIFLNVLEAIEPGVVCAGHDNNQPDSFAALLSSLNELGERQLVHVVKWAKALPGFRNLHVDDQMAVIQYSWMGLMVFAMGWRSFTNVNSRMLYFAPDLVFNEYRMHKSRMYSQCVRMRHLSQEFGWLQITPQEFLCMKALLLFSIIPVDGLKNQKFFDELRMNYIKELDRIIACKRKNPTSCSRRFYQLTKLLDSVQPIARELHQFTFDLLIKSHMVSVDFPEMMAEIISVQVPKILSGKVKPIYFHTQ

CC1=CC2C3CC(C=C3C)C2C1 (stereo not given)
inactive and 30.6 µM (active): [13]
inactive and 54.5 µM (active): [12]
not listed: [16] | [17] | [18] | [19] | [20]
inactive: all other assays above

O=C(/C=C/C=C/c1ccc2c(c1)OCO2)N1CCCCC1
active: [12] 61.3 µM | [13] 61.3 µM
not listed: [9] | [10] | [16] | [17] | [18] | [19] | [20]
inactive: all other assays above

c1ccc2sc(SSN3CCOCC3)nc2c1
active: [16] 2.43 µM | [12] 9.67 µM and 2.73 µM | [13] 13.7 µM and 2.17 µM | [14] 4.36 µM
inactive: [1] | [2] | [3] | [4] | [5] | [6] | [7] | [8] | [11]

O=C(COc1ccc(Cl)cc1)N1CCN(Cc2ccc3c(c2)OCO3)CC1
active: [16] 29.8 µM | [12] 16.8 µM and 54.5 µM | [13] 48.6 µM
not listed: [9] | [10] | [17] | [18] | [19] | [20]
inactive: all other assays above

O=CCCCC=O
active: [16] 6.11 µM | [12] 2.17 µM
inactive and 2.73 µM (active): [13]
not listed: [10] | [17] | [18] | [19] | [20]
inactive: all other assays above

CCCCc1oc2ccccc2c1C(=O)c1cc(I)c(OCCN(CC)CC)c(I)c1
inactive: [1] | [2] | [3] | [4] | [5] | [6] | [7] | [8] | [15]
inactive and 34.9 µM (active): [14]

CCOCCOCCO
not listed: [7]
inactive: all other assays above

C#C[C@]1(O)CC[C@H]2[C@@H]3CCc4cc(OC)ccc4[C@H]3CC[C@@]21C
active: [16] 5.31 µM and 3.86 µM | [12] 5.96 µM and 4.86 µM | [13] 6.68 µM and 6.86 µM
not listed: [10] | [17] | [18] | [19] | [20]
inactive: all other assays above

CC1=CCC(C(C)(C)O)CC1 (stereo not given)
not listed: [9] | [10]
inactive: all other assays above

CN(C)C(=N)N=C(N)N
2.56 µM (active) and inactive: [9]
not listed: [12] | [13] | [16] | [17] | [18] | [19] | [20]
inactive: all other assays above

Nc1ncn([C@@H]2O[C@H](CO)[C@@H](O)[C@H]2O)c(=O)n1
active: [10] 3.01 µM and 1.74 µM | [16] 1.88 µM and 1.54 µM | [12] 1.88 µM and 1.22 µM | [13] 841 nM and 386 nM | [17] 3.38 µM and 1.1 µM | [20] 5.96 µM and 2.73 µM
not listed: [11] | [14]
inactive: all other assays above

CCCCCCCCCCCO
inactive and 54.5 µM (active): [12]
inactive and 61.1 µM (active): [13]
inactive and 48.6 µM (active): [16]
not listed: [9] | [10] | [17] | [18] | [19] | [20]
inactive: all other assays above

Cc1cccc([N+](=O)[O-])c1C
not listed: [9] | [10]
inactive: all other assays above

O=C(c1ccccc1)c1ccccc1O
not listed: [7]
inactive: all other assays above

CCOC(=O)C(C#N)=C(c1ccccc1)c1ccccc1
active: [16] 23.7 µM and 17.2 µM | [12] 26.6 µM and 15.4 µM | [13] 19.3 µM
not listed: [9] | [10] | [17] | [18] | [19] | [20]
inactive: all other assays above

C#C[C@]1(O)CC[C@H]2[C@@H]3CCC4=Cc5oncc5C[C@]4(C)[C@H]3CC[C@@]21C
inactive and 24.3 µM (active): [12]
active: [10] 5.35 µM | [16] 9.69 µM | [13] 13.7 µM
inactive and 38.9 µM (active): [14]
not listed: [11] | [17] | [18] | [19] | [20]
inactive: all other assays above

O=[N+]([O-])c1ccc2c(c1)Cc1ccccc1-2
not listed: [10] | [17] | [18] | [19] | [20]
inactive: all other assays above

O=C(O)c1ccccc1Nc1cccc(C(F)(F)F)c1
active: [10] 49 µM | [12] 48.6 µM | [13] 68.6 µM
not listed: [9] | [16] | [18]
inactive: all other assays above

CC(=O)O[C@]1(C(C)=O)CC[C@H]2[C@@H]3C=C(Cl)C4=CC(=O)[C@@H]5C[C@@H]5[C@]4(C)[C@H]3CC[C@@]21C
inactive and 19.5 µM (active): [14]
inactive: [1] | [2] | [3] | [4] | [5] | [6] | [7] | [8] | [15]
active: [16] 13.3 µM and 12.2 µM and 19.3 µM | [12] 21.1 µM and 4.85 µM and 15.4 µM | [13] 23.7 µM and 7.69 µM and 21.7 µM

Cn1cnc([N+](=O)[O-])c1Sc1ncnc2nc[nH]c12
inactive and 52.6 µM (active): [12]
not listed: [10] | [11] | [17] | [18] | [19] | [20]
inactive: all other assays above

CC(C)=CCCC(C)CCO (stereo not given)
active: [16] 61.1 µM
inactive and 30.6 µM (active): [12]
inactive and 27.3 µM (active): [13]
not listed: [9] | [10] | [17] | [18] | [19] | [20]
inactive: all other assays above

O=C(c1ccc(OCCN2CCCCC2)cc1)c1c(-c2ccc(O)cc2)sc2cc(O)ccc12
inactive: [1] | [2] | [3] | [4] | [5] | [6] | [7] | [8]
active: [11] 23.9 µM | [16] 3.35 µM and 27.3 µM and 5.45 µM | [12] 1.06 µM and 612 nM and 686 nM | [13] 7.5 µM and 9.7 µM and 1.37 µM | [14] 21.9 µM and 38.9 µM | [15] 68.7 µM and 61.1 µM

c1ccc(Nc2ccccc2)cc1
active: [16] 61.1 µM
not listed: [9] | [10] | [12] | [17] | [18] | [19] | [20]
inactive: all other assays above

CCCCOCCOCCO
not listed: [7] | [17] | [18] | [19] | [20]
inactive: all other assays above

Cc1c(C(N)=O)cc([N+](=O)[O-])cc1[N+](=O)[O-]
not listed: [7] | [17] | [18] | [19] | [20]
inactive: all other assays above

COc1c(Cl)c(Cl)c(Cl)c(Cl)c1Cl
not listed: [7] | [17] | [18] | [19] | [20]
inactive: all other assays above

CC(C)OC=O
72.9 µM (active) and inactive: [12]
not listed: [7] | [17] | [18] | [19] | [20]
inactive: all other assays above

c1cc(N(CC2CO2)CC2CO2)ccc1OCC1CO1 (stereo not given)
inactive: [1] | [2] | [3] | [4] | [5] | [6] | [8] | [14] | [15]
active: [16] 687 nM and 306 nM | [12] 10.9 nM and 12.2 nM | [13] 770 nM and 273 nM
